Assay results published in the supplement of paper PMC8728848.
Many of the other results were omitted from the sample, so the strongest signals are more common in it than they were.

Experiments:
Assay in all cases: glycan array binding signal (z-score within array); higher = stronger binding
Settings in all cases: glycan notation: IUPAC condensed, linker removed
[1] = target: Fuc(a1-2)Gal(b1-3)GalNAc(a1-3)[Fuc(a1-2)]Gal(b1-4)GlcNAc
Summary of the method: (§1)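 Glycan array binding is given as a within-array Z-score, which can be read as non-binding when negative. The arrays, 3228 of them, came from the Consortium for Functional Glycomics database and were retained only where the protein sequence was available. Z-scores were averaged across arrays of the same protein sequence at different concentrations or buffers and across linkers.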

[2] = target: Fuc(a1-2)Gal(b1-4)Fuc(a1-3)]GlcNAc(b1-2)Man(a1-3)[Fuc(a1-2)Gal(b1-4)[Fuc(a1-3)]GlcNAc(b1-2)Man(a1-6)]Man(b1-4)GlcNAc(b1-4)GlcNAc
Summary of the method: as §1

[3] = target: Fuc(a1-2)Gal(b1-4)GlcNAc(b1-2)Man(a1-3)[Fuc(a1-2)Gal(b1-4)GlcNAc(b1-2)Man(a1-6)]Man(b1-4)GlcNAc(b1-4)[Fuc(a1-6)]GlcNAc
Summary of the method: as §1

[4] = target: Fuc(a1-2)Gal(b1-4)GlcNAc(b1-3)GalNAc
Summary of the method: as §1

[5] = target: Fuc(a1-2)Gal(b1-4)[Fuc(a1-3)]GlcNAc(b1-3)GalNAc
Summary of the method: as §1

[6] = target: Fuc(a1-2)[Gal(a1-3)]Gal(b1-3)GalNAc(b1-3)Gal(a1-4)Gal(b1-4)Glc
Summary of the method: as §1

[7] = target: Fuc(a1-2)[GalNAc(a1-3)]Gal
Summary of the method: as §1

[8] = target: Fuc(a1-2)[GalNAc(a1-3)]Gal(b1-4)[Fuc(a1-3)]GlcNAc(b1-3)GalNAc
Summary of the method: as §1

[9] = target: Fuc(a1-3)[Gal(b1-4)]GlcNAc(b1-2)Man(a1-3)[Fuc(a1-3)[Gal(b1-4)]GlcNAc(b1-2)Man(a1-6)]Man(b1-4)GlcNAc(b1-4)[Fuc(a1-6)]GlcNAc
Summary of the method: as §1

Gal(b1-2)Gal = target: Gal(b1-2)Gal
Summary of the method: as §1

Gal(b1-3)GlcNAc = target: Gal(b1-3)GlcNAc
Summary of the method: as §1

Gal(b1-3)GlcNAc(b1-2)Man = target: Gal(b1-3)GlcNAc(b1-2)Man
Summary of the method: as §1

[10] = target: Gal(b1-3)GlcNAc(b1-2)Man(a1-3)[Gal(b1-3)GlcNAc(b1-2)Man(a1-6)]Man(b1-4)GlcNAc(b1-4)GlcNAc
Summary of the method: as §1

[11] = target: Gal(b1-3)GlcNAc(b1-3)Gal(b1-4)Glc
Summary of the method: as §1

[12] = target: Gal(b1-3)[Fuc(a1-4)]GlcNAc(b1-3)Gal(b1-3)[Fuc(a1-4)]GlcNAc
Summary of the method: as §1

Gal(b1-4)GlcNAc(b1-2)Man = target: Gal(b1-4)GlcNAc(b1-2)Man
Summary of the method: as §1

[13] = target: Gal(b1-4)GlcNAc(b1-2)Man(a1-3)[Gal(b1-4)GlcNAc(b1-2)Man(a1-6)]Man(b1-4)GlcNAc(b1-4)GlcNAc
Summary of the method: as §1

[14] = target: Gal(b1-4)GlcNAc(b1-2)[Gal(b1-4)GlcNAc(b1-6)]Man(a1-6)[GlcNAc(b1-4)][Gal(b1-4)GlcNAc(b1-2)Man(a1-3)]Man(b1-4)GlcNAc(b1-4)GlcNAc
Summary of the method: as §1

[15] = target: Gal(b1-4)GlcNAc(b1-3)Gal(b1-4)GlcNAc
Summary of the method: as §1

[16] = target: Gal(b1-4)GlcNAc(b1-3)Gal(b1-4)GlcNAc(b1-3)Gal(b1-4)GlcNAc(b1-2)Man(a1-3)[Gal(b1-4)GlcNAc(b1-3)Gal(b1-4)GlcNAc(b1-3)Gal(b1-4)GlcNAc(b1-2)Man(a1-6)]Man(b1-4)GlcNAc(b1-4)GlcNAc
Summary of the method: as §1

[17] = target: Gal(b1-4)GlcNAc(b1-3)Gal(b1-4)GlcNAc(b1-3)Gal(b1-4)GlcNAc(b1-3)Gal(b1-4)GlcNAc(b1-3)Gal(b1-4)GlcNAc(b1-2)Man(a1-3)[Gal(b1-4)GlcNAc(b1-3)Gal(b1-4)GlcNAc(b1-3)Gal(b1-4)GlcNAc(b1-3)Gal(b1-4)GlcNAc(b1-3)Gal(b1-4)GlcNAc(b1-2)Man(a1-6)]Man(b1-4)GlcNAc(b1-4)[Fuc(a1-6)]GlcNAc
Summary of the method: as §1

Gal3S(b1-3)GlcNAc = target: Gal3S(b1-3)GlcNAc
Summary of the method: as §1

[18] = target: Gal3S(b1-3)[Fuc(a1-4)]GlcNAc
Summary of the method: as §1

Gal6S(b1-4)GlcNAc6S = target: Gal6S(b1-4)GlcNAc6S
Summary of the method: as §1

[19] = target: GlcNAc(a1-4)Gal(b1-4)GlcNAc(b1-3)Gal(b1-4)[Fuc(a1-3)]GlcNAc(b1-3)Gal(b1-4)[Fuc(a1-3)]GlcNAc
Summary of the method: as §1

[20] = target: GlcNAc(b1-2)[GlcNAc(b1-4)]Man(a1-3)[GlcNAc(b1-2)Man(a1-6)]Man(b1-4)GlcNAc(b1-4)GlcNAc
Summary of the method: as §1

[21] = target: GlcNAc(b1-3)Gal(b1-4)GlcNAc(b1-3)[GlcNAc(b1-3)Gal(b1-4)GlcNAc(b1-3)]GalNAc
Summary of the method: as §1

[22] = target: Kdn(a2-3)Gal(b1-4)[Fuc(a1-3)]GlcNAc
Summary of the method: as §1

[23] = target: Neu5Ac(a2-3)Gal(b1-3)GlcNAc(b1-3)Gal(b1-3)GlcNAc
Summary of the method: as §1

[24] = target: Neu5Ac(a2-3)Gal(b1-3)[Neu5Ac(a2-6)]GlcNAc(b1-3)[Fuc(a1-3)[Gal(b1-4)]GlcNAc(b1-6)]Gal(b1-4)Glc
Summary of the method: as §1

B1: Epa20 (Candida glabrata) (protein)
chain: MGSSHHHHHHSSGLVPRGSHMASSNIPNNYPLGCSNKYSGHLPGLKMELYSYNYVNPRHPDPQNPGKLDQLYDPNLLGTYECFDSSYKDINYPRVGYKSKTLIGRSDGVSGILNFNFVPPWGCMPQKGQLPPAYNFKSNITLSNFTMILFGYFKPKISGNHIFSLHGDDLIYLNFGAGNAFDCCRQESSADNFGNYQAFSLWGINWEKKTLTVYLDMNTYYPIRIFYNNRDYQAIFNFSFKTEFDSSPVIDFQDYFFFLRDIDGGCPGEV
Which results are given for B1?
glycan array binding signal (z-score) [1]: -0.278; glycan array binding signal (z-score) [2]: 3.16; glycan array binding signal (z-score) [3]: -0.005; glycan array binding signal (z-score) [4]: -0.072; glycan array binding signal (z-score) [5]: 4.96; glycan array binding signal (z-score) [6]: -0.067; glycan array binding signal (z-score) [7]: -0.452; glycan array binding signal (z-score) [8]: 3.14; glycan array binding signal (z-score) [9]: 0.822; glycan array binding signal (z-score) (Gal(b1-2)Gal): -0.763; glycan array binding signal (z-score) (Gal(b1-3)GlcNAc): -0.446; glycan array binding signal (z-score) (Gal(b1-3)GlcNAc(b1-2)Man): 0.049; glycan array binding signal (z-score) [10]: 0.704; glycan array binding signal (z-score) [11]: -0.669; glycan array binding signal (z-score) [12]: -0.28; glycan array binding signal (z-score) (Gal(b1-4)GlcNAc(b1-2)Man): -0.114; glycan array binding signal (z-score) [13]: -0.534; glycan array binding signal (z-score) [14]: -0.48; glycan array binding signal (z-score) [15]: -0.384; glycan array binding signal (z-score) [16]: 3.18; glycan array binding signal (z-score) [17]: 6.07; glycan array binding signal (z-score) (Gal3S(b1-3)GlcNAc): -0.241; glycan array binding signal (z-score) [18]: 0.569; glycan array binding signal (z-score) (Gal6S(b1-4)GlcNAc6S): 0.939; glycan array binding signal (z-score) [19]: 0.435; glycan array binding signal (z-score) [20]: -0.31; glycan array binding signal (z-score) [21]: 0.532; glycan array binding signal (z-score) [22]: 0.229; glycan array binding signal (z-score) [23]: -0.76; glycan array binding signal (z-score) [24]: 2.49
